Screens (PubChem)
This is a sample that favours compounds with a hit; in the whole collection about 12% have one here.
BAZ2B block: BAZ2B (human) inhibition. Q9UIF8. AlphaScreen BAZ2B-H3K14Ac peptide displacement. Potency, µM (series often up to 114 µM), for the others: at the highest dose activity change, negative = inhibition, usual class: inhibitors. 360,000 tested, 4.4% active. AID 504333; also: % is scaled to controls: 0 for no effect and ±100 for the full control effect; nearly all actives have a fitted effect of over 60% in size
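AlphaScreen luminescence quantifies BAZ2B engagement of H3K14Ac peptide; the protein and biotinylated peptide are both at 50 nM final, buffer PBS pH 7.4 with 0.01% Tween-20, all steps at room temperature.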
L3MBTL1 block: L3MBTL1 (human) inhibition; AID 485360; 230,000 tested, 0.66% active; Q9Y468; Potency, µM (highest dose often 57.1 µM), without a hit: at the highest dose activity, negative = inhibition, actives largely listed as inhibitors; AlphaScreen L3MBTL1–H3K9me1 peptide binding; also: % is scaled to controls: 0 for no effect and ±100 for the full control effect; nearly all actives have a fitted effect of over 60% in size
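L3MBTL1 (50 nM) pre-complexed 30 min with biotinylated H3(1-15)K9me1 peptide (75 nM), then compounds added for 30 min at room temperature; AlphaScreen streptavidin donor/nickel chelate acceptor beads (10 ug/mL final) read after 30 min dark incubation.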
JMJD2A Tudor: inhibitors of human JMJD2A Tudor domain; O75164; 390,000 tested, 4.4% active; Potency, µM (titrated, usually from 114 µM), for inactives: top-dose activity change, negative = inhibition, hits mostly inhibitors; AlphaScreen JMJD2A-Tudor / H3K4me3 peptide binding; AID 504339; also: % is scaled to controls: 0 for no effect and ±100 for the full control effect; nearly all actives have a fitted effect of over 50% in size
HP1b binding inh: blocks HP1-beta chromodomain binding to methylated histone tails; P83916; AlphaScreen HP1-beta / biotin-H3K9me3 peptide binding; Potency, µM (titrated, usually from 114 µM), inactives show at the highest dose activity change, negative = inhibition, most hits filed as inhibitors; 390,000 tested, 0.56% active; AID 540317; also: nearly all actives have a fitted effect of over 70% in size
Target sequence (P83916 whole entry, looked up): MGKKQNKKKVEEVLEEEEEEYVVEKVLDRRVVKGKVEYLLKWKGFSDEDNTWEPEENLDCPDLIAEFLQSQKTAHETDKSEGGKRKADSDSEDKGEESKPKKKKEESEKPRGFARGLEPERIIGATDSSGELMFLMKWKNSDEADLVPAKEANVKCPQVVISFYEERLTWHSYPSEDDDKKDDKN
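Compound inhibition of the preformed complex between 50 nM HP1-beta and 50 nM biotinylated H3K9me3 peptide was read by AlphaScreen. Buffer was PBS pH 7.4 with 0.01% Tween-20. Incubations ran 30 min at room temperature, with 10 ug/mL donor/acceptor beads.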
G9a block: blocks human histone lysine methyltransferase G9a | Q96KQ7 | G9a H3K9 monomethylation, AlphaScreen, 2 h | Potency, µM (top dose mostly 102 µM), for inactives: top-dose activity, negative = inhibition, actives largely listed as inhibitors | 350,000 tested, 8.8% active; also: % is scaled to controls: 0 for no effect and ±100 for the full control effect; nearly all actives have a fitted effect of over 75% in size
Target sequence (Q96KQ7 913-1193 limits assumed): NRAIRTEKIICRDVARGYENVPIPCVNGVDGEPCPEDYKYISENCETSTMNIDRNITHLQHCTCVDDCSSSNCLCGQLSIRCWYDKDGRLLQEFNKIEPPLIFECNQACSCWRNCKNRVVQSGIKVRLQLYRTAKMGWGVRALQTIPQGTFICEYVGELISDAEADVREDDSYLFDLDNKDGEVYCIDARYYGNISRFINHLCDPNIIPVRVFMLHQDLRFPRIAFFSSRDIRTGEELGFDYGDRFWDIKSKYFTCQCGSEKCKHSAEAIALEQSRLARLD
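Compounds were preincubated with 20 nM G9a for 15 min, after which biotinylated H3K9 peptide (500 nM) and SAM (20 uM) started a 2 h room-temperature reaction. Monomethylated product was quantified by antibody-based AlphaScreen chemiluminescence.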
Sfp inh: inhibitors of Bacillus subtilis Sfp phosphopantetheinyl transferase; AID 1490; Q9F4F7; 310,000 tested, 3.5% active; Potency, µM, without a hit: largest response in the series, negative = inhibition, usual class: inhibitors; Biochemical Sfp PPTase activity, qHTS;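 also: the enzyme is Sfp with the accession as filed and its product quenches rhodamine fluorescence; 0% = enzyme reaction without inhibitor and -100% = no enzyme wells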
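Compounds were incubated with enzyme (final 15 nM) for 15 min at room temperature before substrate addition started the reaction. Fluorescence at 525 nm excitation, 598 nm emission was recorded immediately and after 30 minutes.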
Active calls of the source: *; ? = inconclusive; . = not tested or not shown; ! = not active in a repeat; [ ] = another dose, or the depositor's remark. Calls follow the shape of the dose curve; as a rule, active = well fitted curve in the direction sought with a large enough effect; inconclusive = small, poorly fitted or top-dose-only effect, or another doubt; inactive = no such curve, though single readings can be large; an effect the other way counts as inactive or inconclusive. Potency is read from the fitted curve at half-maximal effect.

SMILES | BAZ2B block | L3MBTL1 block | JMJD2A Tudor | HP1b binding inh | G9a block | Sfp inh
CCCn1c(SCc2nc(-c3ccccc3OCC)no2)nnc1-c1ccc(Cl)cc1 | -3% | . | -16% | 27% | -42%[59 µM] | .
O=C(Oc1ccc(C(=S)N2CCOCC2)cc1)c1ccccc1F | -26% | -6% | -10% | -2% | 25µM* | 25µM*
COc1ccc(S(=O)(=O)N2CCN(CC(=O)Nc3ccc(F)c(F)c3)CC2)cc1 | 8% | -3% | -11% | 13% | 45µM* | 7%
CCCN1CCN(C(=O)Cn2ncc3c4ccccc4n(Cc4cccc(Cl)c4)c3c2=O)CC1 | -32% | . | -36% | 2% | -4%[59 µM] | .
CC(C)(C)c1ccc(-c2nc(SCC(=O)Nc3ccc(Cl)cc3)[nH]c(=O)c2C#N)cc1 | 79µM* | . | -32% | 24% | -16%[59 µM] | .
O=C(O)c1cccc(NC(=O)C2C3C=CC(C3)C2C(=O)O)c1 (stereo unspecified) | 2% | ? | -26% | 34% | 50µM* | -10%
Cc1nc2cc(NCc3nc4ccccc4n3Cc3ccccc3)ccc2n1C | 45µM* | ? | ? | ? | -30%[12.7 µM] | ?
C/C(=N\NC(=O)c1cccnc1)c1nnn(-c2nonc2N)c1C | -11% | 22% | -17% | 75% | 50µM* | 6%
CCN(CC)CCN1C(=O)C(=O)/C(=C(/O)c2c(C)[nH]c(C(=O)OC)c2C)C1c1ccc(C)o1 (stereo unspecified) | ? | 6% | -9% | -3% | 35µM* | -12%
COc1ccc(N2CCN(C(c3ccccc3F)c3sc4nc(-c5ccco5)nn4c3O)CC2)cc1 (stereo unspecified) | 40µM* | . | ? | ? | ? | .
COCCSc1ccccc1C(=O)Nc1cc(C)cc(C)c1 | 0% | 4% | 1% | 52% | 4.5µM* | ?
COc1ccc(-c2cc3ccccc3n2CC(O)CNCCO)cc1 (stereo unspecified) | 50µM* | 2% | 5µM* | ? | 35µM* | -19%
CCOC(=O)C(=O)NNc1ccc(C)cc1 | 3% | 6% | -6% | 30% | ? | -15%
CCOc1ccc(CNC(=O)C2CCCN(c3nc4c(C)cc(C)cc4s3)C2)cc1 (stereo unspecified) | -15% | . | -5% | 42% | 16%[59 µM] | .
COCCN(C(=O)CSc1nnc(-c2ccc(Cl)cc2)o1)c1c(N)n(CC(C)C)c(=O)[nH]c1=O | 8% | . | 2% | 33% | 132% | 13%
CCOC(=O)C1CCC(CN(Cc2ccc(OC)cc2)S(=O)(=O)c2ccc(F)c(C(=O)Nc3ccc(C)c(C)c3)c2)CC1 (stereo unspecified) | -1% | . | -27% | 3% | 9%[59 µM] | .
COc1ccc(/C=N/OCC(=O)Nc2nc3ccccc3s2)cc1OC | -2% | 0% | 50µM* | -1% | 7% | -3%
C/C(=C\C=C(C#N)C#N)c1cc(C#N)c(N)o1 | 25µM* | -21% | ? | ? | 20µM* | -8%
COc1cccc(C2=NN(C(=O)c3ccco3)C(c3ccco3)C2)c1 (stereo unspecified) | ? | . | -33% | 0% | 45µM* | 50µM*
CCS(=O)(=O)c1nc(S(=O)(=O)c2ccc(C)cc2)c(NCc2ccccc2Cl)s1 | 2% | . | -15% | 54% | 9%[59 µM] | .
COCCN1CCc2nc(SCC(=O)Nc3ccc(C)c(Cl)c3)[nH]c(=O)c2C1 | 0% | . | -1% | 54% | ? | .
CCCCOc1ccc(OC(=O)c2sc3ncn(Cc4cccc(F)c4)c(=O)c3c2C)cc1 | 12% | . | 19% | 54% | 3%[59 µM] | .
COc1ccc(/C=N/Nc2ccc(C(=O)O)cc2)c(OC)c1OC | 19% | . | -23% | 35% | ? | 13%
CC(C)Sc1oc(-c2ccco2)nc1S(=O)(=O)c1ccc(F)cc1 | -20% | -20% | ? | 21% | 10µM* | ?
COc1cc(/C=C(\C#N)c2nc3ccccc3c(=O)[nH]2)cc(OC)c1OC | 4% | . | 4% | 21% | -26%[59 µM] | .
SMILES | BAZ2B block | L3MBTL1 block | JMJD2A Tudor | HP1b binding inh | G9a block | Sfp inh
CCOc1cc(/C=N/Nc2nnc(C)n2N)ccc1OC(C)=O | -14% | . | 9% | 45% | 45µM* | ?
Cc1cc(C(=O)COc2cccnc2[N+](=O)[O-])c(C)n1-c1ccccc1 | ? | -14% | -11% | -4% | ? | -22%
CSc1ncccc1C(=O)OCC(=O)c1cc(C)n(CC2CCCO2)c1C (stereo unspecified) | -29% | -14% | ? | ? | ? | -2%
CCCOC(=O)C1=C(C)N(C)C(=O)NC1c1cc2c(cc1[N+](=O)[O-])OCO2 (stereo unspecified) | ? | ? | ? | -1% | 10µM* | 14µM*
Cc1ccc2c(=O)c(C(=O)c3cccc(Cl)c3)cn(CC(=O)Nc3ccc4c(c3)OCCO4)c2n1 | -1% | . | -1% | 48% | 7%[59 µM] | .
CN(C)c1ccc(C(C(=O)NCC2CCCO2)N(Cc2ccccc2)C(=O)c2snc(C(N)=O)c2N)cc1 (stereo unspecified) | ? | . | ? | -8% | -20% | 10%
CCOC(=O)N1CCC(NCCNC(=O)c2ccccc2)CC1 | 45µM*! | -2% | 2.2µM*! | 66% | 9%[0.501 µM] | -15%
COc1cccc2cc(C(=O)Nc3ccc(CC(=O)O)cc3)c(=O)oc12 | ? | . | -34% | 4% | -5%[59 µM] | .
O=C(CSc1n[nH]c(-c2ccccc2)n1)NCCCc1ccccc1 | 5% | . | -12% | 18%[57 µM] | 12%[59 µM] | .
O=C(Nc1ccccc1)N(CCN1CCOCC1)Cc1cccc(Cl)c1 | 3% | 8% | -16% | 14% | -3% | 13%
COc1ccc(-c2cn(-c3cccc(C)c3)c(=O)[nH]2)cc1OC | ? | . | -23% | 20% | 28µM* | -7%
O=[N+]([O-])c1ccccc1Nc1nc(-c2cccnc2)cs1 | 14µM* | ? | 35µM* | ? | ? | -6%
Cc1cccc(-n2nc3c(c2NC(=O)c2ccco2)CSC3)c1C | -6% | -12% | 50µM* | -26% | 40µM* | 40µM*
CC(C)OCCCN(Cc1ccco1)C(=O)c1cc2c(s1)-c1ccccc1OC2 | 102% | . | 114% | 154% | 144%[59 µM] | .
COc1cc(/C=N/NC(=O)CCN2CCN(C)CC2)cc2c1OCO2 | -12% | . | 0.79µM* | ? | 38% | 14%
O=C(O)c1ccc(C2CCCCC2)cn1 | 4µM* | 18µM* | 1.6µM* | 36% | ? | ?
COC(=O)C1=C(Nc2ccccc2NC(=O)c2ccccc2C(=O)O)CSC1 | ? | . | -14% | 36% | -19% | 45µM*
